Changes are numbered by the printed parent chain.
Assays:
Experiment in all cases: protein-binding microarray (PBM); PBM: ~300 nM protein, 6 mM HEPES pH 7.8, 80 mM KCl, 0.5 mM EDTA, 0.5 mM EGTA, 6% glycerol, 35 ng/ul poly-dIdC, 1% milk, 1 h, room temperature; Ap Aiptasia and Nv Nematostella (sea anemones) / Co Capsaspora / Aq Amphimedon (sponge) / Dm Drosophila / Hu human; RHD is the Rel homology domain; high values mean tight binding
Conditions in all cases: dsDNA, one strand shown
GST-Ap-NF-kB RHD = molecular target: T1, GST-Ap-NF-kB RHD (Exaiptasia pallida (Aiptasia), UniProt A0A913YAJ5 2-422)
T1 sequence: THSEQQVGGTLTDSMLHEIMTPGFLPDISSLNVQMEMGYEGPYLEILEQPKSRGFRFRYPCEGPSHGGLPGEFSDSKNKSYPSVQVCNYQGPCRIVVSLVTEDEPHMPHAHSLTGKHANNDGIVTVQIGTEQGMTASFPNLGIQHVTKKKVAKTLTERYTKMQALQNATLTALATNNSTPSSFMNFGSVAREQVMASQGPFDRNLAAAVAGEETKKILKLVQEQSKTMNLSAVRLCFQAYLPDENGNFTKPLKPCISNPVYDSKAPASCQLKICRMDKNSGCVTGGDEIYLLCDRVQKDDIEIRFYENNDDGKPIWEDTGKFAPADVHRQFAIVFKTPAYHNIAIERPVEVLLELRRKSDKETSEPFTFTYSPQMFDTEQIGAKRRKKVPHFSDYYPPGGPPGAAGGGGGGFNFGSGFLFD

[1] = molecular target: T2, GST-Nv-NF-kB (Cys allele) (Nematostella vectensis, UniProt E5G601 2-411)
T2 sequence: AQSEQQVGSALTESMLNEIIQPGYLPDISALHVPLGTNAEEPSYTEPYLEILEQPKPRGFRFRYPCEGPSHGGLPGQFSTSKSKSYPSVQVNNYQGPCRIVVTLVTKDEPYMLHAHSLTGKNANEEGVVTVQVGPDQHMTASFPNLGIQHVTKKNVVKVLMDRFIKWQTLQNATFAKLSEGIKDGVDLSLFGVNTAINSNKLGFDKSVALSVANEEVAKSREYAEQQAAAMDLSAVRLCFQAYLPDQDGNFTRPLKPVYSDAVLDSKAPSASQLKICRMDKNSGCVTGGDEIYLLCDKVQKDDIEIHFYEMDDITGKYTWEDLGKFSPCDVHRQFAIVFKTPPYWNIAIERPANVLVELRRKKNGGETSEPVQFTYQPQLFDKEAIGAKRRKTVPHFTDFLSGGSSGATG

[2] = molecular target: T3, GST-Nv-NF-kB (Ser allele) (Nematostella vectensis, UniProt A7UNT2 2-411)
T3 sequence: T2 sequence with Q21R, C66S, S207N, E215Q, V217A, E225K, A268E, D399E

GST-Co-NF-kB = molecular target: T4, GST-Co-NF-kB (Capsaspora owczarzaki, UniProt F1ARL5 200-546)
T4 sequence: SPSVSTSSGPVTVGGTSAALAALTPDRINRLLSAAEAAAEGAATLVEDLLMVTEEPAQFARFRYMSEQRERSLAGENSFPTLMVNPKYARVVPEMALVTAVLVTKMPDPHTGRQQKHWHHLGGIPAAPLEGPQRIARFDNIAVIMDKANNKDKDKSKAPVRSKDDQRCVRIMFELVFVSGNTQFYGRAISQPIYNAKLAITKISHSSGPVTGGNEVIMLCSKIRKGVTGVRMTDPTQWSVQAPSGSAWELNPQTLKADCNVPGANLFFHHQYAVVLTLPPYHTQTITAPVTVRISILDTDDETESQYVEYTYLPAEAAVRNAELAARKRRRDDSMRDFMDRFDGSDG

GST-Dm-Relish = molecular target: T5, GST-Dm-Relish (Drosophila melanogaster, UniProt Q94527 99-473)
T5 sequence: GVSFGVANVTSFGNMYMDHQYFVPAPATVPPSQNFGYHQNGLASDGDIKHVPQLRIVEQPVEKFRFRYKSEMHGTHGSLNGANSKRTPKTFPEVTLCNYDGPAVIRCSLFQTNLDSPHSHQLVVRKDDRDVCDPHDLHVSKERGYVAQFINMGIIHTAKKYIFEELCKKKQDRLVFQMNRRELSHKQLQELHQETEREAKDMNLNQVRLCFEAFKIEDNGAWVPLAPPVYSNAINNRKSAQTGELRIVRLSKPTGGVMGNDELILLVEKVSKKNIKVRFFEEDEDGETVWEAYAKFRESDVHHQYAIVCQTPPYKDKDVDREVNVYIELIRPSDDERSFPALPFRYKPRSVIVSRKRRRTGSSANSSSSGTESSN

GST-Aq-NF-kB = molecular target: T6, GST-Aq-NF-kB (Amphimedon queenslandica, UniProt A9Y5G7 2-389)
T6 sequence: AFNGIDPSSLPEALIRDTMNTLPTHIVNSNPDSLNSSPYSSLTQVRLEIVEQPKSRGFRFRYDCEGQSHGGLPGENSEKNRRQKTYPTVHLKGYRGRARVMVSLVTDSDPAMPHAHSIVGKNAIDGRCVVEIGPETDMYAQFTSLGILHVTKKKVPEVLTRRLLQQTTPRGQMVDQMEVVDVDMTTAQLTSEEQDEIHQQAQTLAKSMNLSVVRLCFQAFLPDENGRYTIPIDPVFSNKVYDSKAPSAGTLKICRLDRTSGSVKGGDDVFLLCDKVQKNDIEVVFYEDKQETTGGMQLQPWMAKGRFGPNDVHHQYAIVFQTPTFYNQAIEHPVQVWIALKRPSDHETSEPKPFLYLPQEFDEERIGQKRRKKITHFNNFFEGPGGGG

GST-Hu-p50 = GST-Hu-p50 (Homo sapiens, UniProt P19838 7-356)
Sequence of GST-Hu-p50 (P19838 7-356): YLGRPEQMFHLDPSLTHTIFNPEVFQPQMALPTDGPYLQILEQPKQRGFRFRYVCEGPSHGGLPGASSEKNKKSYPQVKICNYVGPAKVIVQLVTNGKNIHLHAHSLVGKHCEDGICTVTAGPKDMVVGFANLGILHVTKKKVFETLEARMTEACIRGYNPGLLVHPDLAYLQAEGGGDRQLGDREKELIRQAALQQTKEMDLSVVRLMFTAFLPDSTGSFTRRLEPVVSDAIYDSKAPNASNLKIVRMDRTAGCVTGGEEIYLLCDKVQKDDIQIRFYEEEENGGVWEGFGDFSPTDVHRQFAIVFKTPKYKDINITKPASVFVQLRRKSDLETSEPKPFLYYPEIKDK

Row | Sequence | binding signal (GST-Ap-NF-kB RHD) [z-score] | binding signal [1] [z-score] | binding signal [2] [z-score] | binding signal (GST-Co-NF-kB) [z-score] | binding signal (GST-Dm-Relish) [z-score] | binding signal (GST-Aq-NF-kB) [z-score] | binding signal (GST-Hu-p50) [z-score]
1 | CCGATTAACATCAAAAAAACCCCTGATGTTAATCGGGTCTTGATTCGCTTGACGCTGCTG | 9.17 | 10 | 9.69 | 3.62 | 9.78 | 8.79 | 7.76
2 | CCGATTAACATCAGGGAAATACCTGATGTTAATCGGGTCTTGATTCGCTTGACGCTGCTG | 6 | 8.81 | 6.78 | 3.06 | 8.42 | 9.82 | 5.57
3 | CCGATTAACATCAGAACTCCCCCTGATGTTAATCGGGTCTTGATTCGCTTGACGCTGCTG | 7.91 | 6.48 | 7.12 | 6.15 | 5.58 | 6.48 | 7.11
4 | CCGATTAACATCAGGGAAGTCCCTGATGTTAATCGGGTCTTGATTCGCTTGACGCTGCTG | 9.31 | 11.7 | 9.19 | 1.97 | 10.4 | 10.2 | 6.58
5 | CCGATTAACATCAAATACTCCCCTGATGTTAATCGGGTCTTGATTCGCTTGACGCTGCTG | 6.1 | 5.48 | 6.09 | 6.89 | 3.34 | 5.29 | 4.01
6 | CCGATTAACATCAAATTTCCCACTGATGTTAATCGGGTCTTGATTCGCTTGACGCTGCTG | 2.73 | 4.26 | 4.5 | 4.39 | 3.33 | 4.27 | 4.02
7 | CCGATTAACATCAGGGGTAAATATGATGTTAATCGGGTCTTGATTCGCTTGACGCTGCTG | 2.7 | 3.39 | 3.87 | 7.48 | 1.66 | 3.06 | 3.84
8 | CCGATTAACATCAAGGAACTCCCTGATGTTAATCGGGTCTTGATTCGCTTGACGCTGCTG | 3.98 | 3.82 | 2.62 | 1.49 | 5.06 | 5.06 | 3.54
9 | CCGATTAACATCAGGGGAAAAAATGATGTTAATCGGGTCTTGATTCGCTTGACGCTGCTG | 6.24 | 8.26 | 10.4 | 11.1 | 4.87 | 6.42 | 6.22
10 | CCGATTAACATCAGGGGGGTACCTGATGTTAATCGGGTCTTGATTCGCTTGACGCTGCTG | 5.8 | 3.31 | 3.85 | 4.86 | 5.81 | 5.74 | 4.26
11 | CCGATTAACATCAAAAATCCACCTGATGTTAATCGGGTCTTGATTCGCTTGACGCTGCTG | 2.25 | 2.65 | 3.34 | 1.26 | 4.27 | 3.29 | 4.62
12 | CCGATTAACATCAAATTCCCAACTGATGTTAATCGGGTCTTGATTCGCTTGACGCTGCTG | 2.17 | 3.56 | 3.7 | 2.15 | 3.39 | 2.22 | 2.66
13 | CCGATTAACATCACGGGGAACTCTGATGTTAATCGGGTCTTGATTCGCTTGACGCTGCTG | 6.71 | 6.61 | 6.85 | 6.94 | 7.12 | 4.95 | 4.53
14 | CCGATTAACATCAAATAACCCCCTGATGTTAATCGGGTCTTGATTCGCTTGACGCTGCTG | 7.15 | 7.1 | 7.94 | 4.2 | 8.44 | 7.02 | 6.17
15 | CCGATTAACATCAGGGGAGTCCATGATGTTAATCGGGTCTTGATTCGCTTGACGCTGCTG | 6.16 | 3.64 | 4.15 | 3.05 | 6.79 | 4.34 | 3.32
16 | CCGATTAACATCACTGTTTCCCCTGATGTTAATCGGGTCTTGATTCGCTTGACGCTGCTG | 5.28 | 7.06 | 9.29 | 7.92 | 2.5 | 4.25 | 4.88
17 | CCGATTAACATCAGGGGATGCACTGATGTTAATCGGGTCTTGATTCGCTTGACGCTGCTG | 4.3 | 4.83 | 6.02 | 2.97 | 9.57 | 5.85 | 4.77
18 | CCGATTAACATCAAAAATTCCCCTGATGTTAATCGGGTCTTGATTCGCTTGACGCTGCTG | 10.4 | 12.8 | 14 | 9.75 | 9.69 | 9.6 | 7.99
19 | CCGATTAACATCAGGGAAAAACATGATGTTAATCGGGTCTTGATTCGCTTGACGCTGCTG | 3.76 | 5.03 | 7.18 | 5.51 | 6.52 | 5.27 | 4.03
20 | CCGATTAACATCACGGGAAATCCTGATGTTAATCGGGTCTTGATTCGCTTGACGCTGCTG | 5.03 | 6.03 | 5.29 | 4.57 | 6.3 | 6.18 | 3.91
21 | CCGATTAACATCAGGGAAACACCTGATGTTAATCGGGTCTTGATTCGCTTGACGCTGCTG | 5.49 | 6.62 | 6.01 | 2.74 | 6.92 | 7.75 | 5.15
22 | CCGATTAACATCAGGGGTACCCCTGATGTTAATCGGGTCTTGATTCGCTTGACGCTGCTG | 7.75 | 3.69 | 2.78 | 6.06 | 5.81 | 6.3 | 3.73
23 | CCGATTAACATCAGGGGATGTTATGATGTTAATCGGGTCTTGATTCGCTTGACGCTGCTG | 5.57 | 6.43 | 7.06 | 3.17 | 5.86 | 5.53 | 5.29
24 | CCGATTAACATCACAAGTTCCCCTGATGTTAATCGGGTCTTGATTCGCTTGACGCTGCTG | 7.44 | 7.71 | 8.61 | 7.27 | 6.56 | 6.21 | 5.93

Source: article PMC5700166
